Paper PMC7819943, “Rice protein-binding microarrays: a tool to detect cis-acting elements near promoter regions in rice”
In all, about 68,000 sequences were measured (“fluorescence intensity (a.u.)”: median about 9,100, highest 2% from about 16,000 on). This excerpt belongs to a sample that is enriched for the highest values.

What follows are sequences tested against OsWRKY34 (Oryza sativa, UniProt Q0JBA9 1-250) (assay: protein-binding microarray (RPBM); PBS, 2% BSA, 51.3 ng/ul salmon testes DNA, 50 uM zinc acetate, 200 nM TF, 25 C, 1 h; high values mean tight binding). Settings: protein: recombinant; tags: N-terminal polyhistidine and DsRed monomer fusion (pET32a); label: CyDye5-dUTP incorporated in the synthesized complementary strand; 3' TTTTT single-stranded linker to array surface; dsDNA, one strand shown.
OsWRKY34, sequence (Q0JBA9 entry or part of it): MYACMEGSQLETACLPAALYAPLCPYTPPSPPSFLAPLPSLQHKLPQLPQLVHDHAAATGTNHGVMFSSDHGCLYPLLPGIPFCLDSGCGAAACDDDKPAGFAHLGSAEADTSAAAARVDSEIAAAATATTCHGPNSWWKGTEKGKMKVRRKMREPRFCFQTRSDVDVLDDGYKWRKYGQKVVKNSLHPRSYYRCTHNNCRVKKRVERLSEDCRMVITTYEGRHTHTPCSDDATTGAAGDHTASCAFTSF
Procedure, shortened: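 Polyhistidine-tagged DsRed fusions of transcription factors, joined at the N-terminus, were expressed in E. coli BL21-CodonPlus and isolated on Ni–NTA. They were incubated at 200 nM for 1 h at 25 °C on a custom Agilent array, double-stranded and BSA-blocked, in PBS with 2% BSA, salmon testes DNA and 50 µM zinc acetate. The binding signal is per-feature fluorescence intensity (arbitrary units) read on an Axon 4000B scanner after washing.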
With “GGGTTTTTTTTTTTTTTGCTGCTTTGCTTAGCACTTTTTTCGGAGTCACCTAGTGCAG” the binding signal was 8340 fluorescence intensity (a.u.). In the case of “AATCAGAATATTACCTTCTTGTATTTGTTCTCTGTAGGAACGGAGTCACCTAGTGCAG”, the binding signal is reported as 8870 fluorescence intensity (a.u.). In the case of “TCCTGTCGTATGTCTTCACCACCACACAAACAATGCTTCTCGGAGTCACCTAGTGCAG”, the binding signal is reported as 9550 fluorescence intensity (a.u.). For “TATGCTTCATCTGTTCTTCTACATTGTTATCTACTATCTGCGGAGTCACCTAGTGCAG”, the binding signal was 10100 fluorescence intensity (a.u.). “AAAATTCTTGGTCTTCTTGGTCTCGGTTAGTTCGGTTCGACGGAGTCACCTAGTGCAG” was tested, and the binding signal was 8110 fluorescence intensity (a.u.). In the case of “ATTTGTTTGTTTTTTTAATAAATGATGTTGTTGACTTTTACGGAGTCACCTAGTGCAG”, the binding signal is reported as 9030 fluorescence intensity (a.u.). With “GCGGCTTCTTCTCGGGGTGGATTTGGTGGTGGTTTTTTTTCGGAGTCACCTAGTGCAG” the binding signal was 21500 fluorescence intensity (a.u.). “TCTTCCCGCCTTTTTTTTCTTTGTTATTTTTCTTTTTTTTCGGAGTCACCTAGTGCAG” was tested, and the binding signal was 18000 fluorescence intensity (a.u.). For “CCCACCGCTCCTCCGCGCCACGCTTCCTCGCCGCGCGCGCCGGAGTCACCTAGTGCAG”, the binding signal was 8390 fluorescence intensity (a.u.). In the case of “GCCATGTGACTAGACCGAGCTAGCTCGCTCGATCGATCTCCGGAGTCACCTAGTGCAG”, the binding signal is reported as 8510 fluorescence intensity (a.u.). With “GGTAAAATATGTGCTAAAAAGTCAACGGTGTCAAACATTTCGGAGTCACCTAGTGCAG” the binding signal was 14400 fluorescence intensity (a.u.). With “CCTCCTCTCCCTTTTCTGCTGTTTCTCTCTCTCACACACTCGGAGTCACCTAGTGCAG” the binding signal was 8470 fluorescence intensity (a.u.). “ATCTGCCTAACGTAAAATGCACTATATTCTGTTTTGTTCTCGGAGTCACCTAGTGCAG” was tested, and the binding signal was 8370 fluorescence intensity (a.u.). “CGATGTGATTTAGTGAAAAATTTTAGGGTGGGCTAAACAGCGGAGTCACCTAGTGCAG” was tested, and the binding signal was 11500 fluorescence intensity (a.u.). With “GTTTCCTTCGTTTCAGATTACTCATTATTTTAGCTTTTTTCGGAGTCACCTAGTGCAG” the binding signal was 13800 fluorescence intensity (a.u.). “GCCCTTTTCACGGTTTTTCCTGATCTTTCTGGGCTTTCTCCGGAGTCACCTAGTGCAG” was tested, and the binding signal was 18800 fluorescence intensity (a.u.). In the case of “TCAATTTTCTTGTTGACTCGGTGTTTTTGACTGTGGTCAACGGAGTCACCTAGTGCAG”, the binding signal is reported as 10900 fluorescence intensity (a.u.). “AAACGTCAAAAGACTCAAAACCCAAAACCCGCGTGCTGACCGGAGTCACCTAGTGCAG” was tested, and the binding signal was 8030 fluorescence intensity (a.u.). For “CGTATTTTAATATATGACGCCCGCCGTTGACTTTTTGTCTCGGAGTCACCTAGTGCAG”, the binding signal was 27800 fluorescence intensity (a.u.). For “TTTGGTTCACGCGGCGCGGGCGGGGAGTGGGAGGGGCATGCGGAGTCACCTAGTGCAG”, the binding signal was 24100 fluorescence intensity (a.u.). “GCAAGTACTTGGTGGTATATGTTGTTTGGAATAAAAAGGTCGGAGTCACCTAGTGCAG” was tested, and the binding signal was 8320 fluorescence intensity (a.u.). “TTGGTTTGGTTGCTCCTCGCGCTGTTATTGGTTGCTCCTCCGGAGTCACCTAGTGCAG” was tested, and the binding signal was 19900 fluorescence intensity (a.u.). With “CCAAGGGTGGGGCCTCTCGTCGTCTCGTCTCCTCTCGTCTCGGAGTCACCTAGTGCAG” the binding signal was 20400 fluorescence intensity (a.u.). With “CTATAAATACACGACGTCTCTCCGCTGGCTTACACACAACCGGAGTCACCTAGTGCAG” the binding signal was 10100 fluorescence intensity (a.u.). With “TTCTCCGTGTTAATATCACTTACGTCAAGGACCTATTTGTCGGAGTCACCTAGTGCAG” the binding signal was 8750 fluorescence intensity (a.u.). For “ACTTGTCCTTGATCCTGCCCCACTTCGGATTGTCAATCGACGGAGTCACCTAGTGCAG”, the binding signal was 8730 fluorescence intensity (a.u.). With “TAATGTCCCTATTTTGTTATAGTGTTCCTCCAATAATCTGCGGAGTCACCTAGTGCAG” the binding signal was 8290 fluorescence intensity (a.u.). In the case of “CATCGCCACCACCGCAGCCGCCTCTCAATTAGGAACACGTCGGAGTCACCTAGTGCAG”, the binding signal is reported as 10300 fluorescence intensity (a.u.). With “ATATTATAAGTTGTTTTGACTTTTTGCTAGTCAAACTTATCGGAGTCACCTAGTGCAG” the binding signal was 14200 fluorescence intensity (a.u.). “ATCACAATAGTAACTATACTCTACAATCCATGGTTTCTTACGGAGTCACCTAGTGCAG” was tested, and the binding signal was 8960 fluorescence intensity (a.u.). “TATACGACGCCGTTGACTTTTTAAGATACGTTAGACCATTCGGAGTCACCTAGTGCAG” was tested, and the binding signal was 20300 fluorescence intensity (a.u.). “CTTTCTGATCACCAACTCCGCTCCTTTTAATCGCAACTACCGGAGTCACCTAGTGCAG” was tested, and the binding signal was 9660 fluorescence intensity (a.u.). “GATGTGCCCTTTATTCACAACATTTAACAATTGTTACTTGCGGAGTCACCTAGTGCAG” was tested, and the binding signal was 8520 fluorescence intensity (a.u.). In the case of “TGGTTCTTTGATCTTTTAATTTTGTTTGTTTGTTTGTTTTCGGAGTCACCTAGTGCAG”, the binding signal is reported as 12800 fluorescence intensity (a.u.). For “TTCCCCTTGCTCTTGCATTTGCTGCCGCTCTTCGCCTCTTCGGAGTCACCTAGTGCAG”, the binding signal was 9270 fluorescence intensity (a.u.). With “CTTTTGGTCTTCCCTTTCTTTTCTTCTTCTTCTTCTTCTTCGGAGTCACCTAGTGCAG” the binding signal was 10400 fluorescence intensity (a.u.). With “GGATGCTCTTGTGTTCTTGTTGTTGATTTGTATTGTGGATCGGAGTCACCTAGTGCAG” the binding signal was 8240 fluorescence intensity (a.u.). “TTCTTCTTTTCTTTTTTTTTTGTTTTCTTCTCATTCTTCTCGGAGTCACCTAGTGCAG” was tested, and the binding signal was 10100 fluorescence intensity (a.u.). With “GTTTTGCACATCCGGTTTTCTCTCTCTCTCTCTCTCCTTTCGGAGTCACCTAGTGCAG” the binding signal was 16700 fluorescence intensity (a.u.). For “CGGTTTTGACGGACGTGGTGCCCACGTGGCTAGTTTGACTCGGAGTCACCTAGTGCAG”, the binding signal was 8980 fluorescence intensity (a.u.). In the case of “CCGCCGCTTCCTCGCCACCGCCGCTGCCGCCGCCACTTCCCGGAGTCACCTAGTGCAG”, the binding signal is reported as 19400 fluorescence intensity (a.u.). For “GAGTGGGTGTGGGTTTTCTAGTGGGCAGATTTAGTTTTAACGGAGTCACCTAGTGCAG”, the binding signal was 17200 fluorescence intensity (a.u.). For “GGCGGCGGTGATTCGGGGATGCGGCGCGGCGGGGAGGAGGCGGAGTCACCTAGTGCAG”, the binding signal was 10100 fluorescence intensity (a.u.). With “CTCCGGTGGGTCGGGTCTGGGCGGGGTGCGCGTGGGGATGCGGAGTCACCTAGTGCAG” the binding signal was 18200 fluorescence intensity (a.u.). “TAATGTATAACGCCGTTAACTTTTTAACAAACGTTTGACCCGGAGTCACCTAGTGCAG” was tested, and the binding signal was 8430 fluorescence intensity (a.u.). In the case of “ATGTCATGTCATGTCGCATATCTCCCATGTCTTGGCACGACGGAGTCACCTAGTGCAG”, the binding signal is reported as 9540 fluorescence intensity (a.u.). In the case of “ATTGGTGGTAATCGGAGGTGGAGGTGGGCGTGATGATCTCCGGAGTCACCTAGTGCAG”, the binding signal is reported as 11100 fluorescence intensity (a.u.). In the case of “TTTTTACATCTTAGCCCCTTGCCGCTTTTGCGAATTTTGCCGGAGTCACCTAGTGCAG”, the binding signal is reported as 9810 fluorescence intensity (a.u.). In the case of “TTTGTACCCGTTTTCTACTTTTTTTGTTTCATATTATTAACGGAGTCACCTAGTGCAG”, the binding signal is reported as 10900 fluorescence intensity (a.u.). For “AATGTTCAAAATTGTGCAATCAAGGTCTTACGGCAGTATACGGAGTCACCTAGTGCAG”, the binding signal was 8120 fluorescence intensity (a.u.). “TTCGTCTCCGTTTCGTCTTCTTCTTCTTCTTCTTCTTCGGCGGAGTCACCTAGTGCAG” was tested, and the binding signal was 8790 fluorescence intensity (a.u.). In the case of “CCCTCCGTTTCAAAATGTTTGACACCGTTGACTTTTTAGCCGGAGTCACCTAGTGCAG”, the binding signal is reported as 28700 fluorescence intensity (a.u.). With “TATTGTCTGGGGTTTGCTTATTGGCTTTTCAGGCCATGTCCGGAGTCACCTAGTGCAG” the binding signal was 9320 fluorescence intensity (a.u.). In the case of “GGTTGGTGTGGACCTTGCCCATTGTGAAACTTTGGTCAAACGGAGTCACCTAGTGCAG”, the binding signal is reported as 8070 fluorescence intensity (a.u.). “ATTGTGGACTGTTTGACCTCCAGTTTGGACTGTAGGAATTCGGAGTCACCTAGTGCAG” was tested, and the binding signal was 8060 fluorescence intensity (a.u.). “TCCCGCTTCTCCTCCGTCGCTCTCCGCCGCCGCCGCCACCCGGAGTCACCTAGTGCAG” was tested, and the binding signal was 10200 fluorescence intensity (a.u.). With “TTACTCTACTCATTTAGCTTTTGGTTGGTTGGTTCCCTTCCGGAGTCACCTAGTGCAG” the binding signal was 14400 fluorescence intensity (a.u.). For “TTACTACTGCATTATCAAGTGTATCTTGCCATGTACTTCCCGGAGTCACCTAGTGCAG”, the binding signal was 12100 fluorescence intensity (a.u.). With “GTGGGGATGGAGGCGTCGTCGGGGTCGTCGTAGAGGTGGGCGGAGTCACCTAGTGCAG” the binding signal was 9240 fluorescence intensity (a.u.). “GAAATACTCCAATGGGTTAACTTAGGGTCGGGAAGGGGAGCGGAGTCACCTAGTGCAG” was tested, and the binding signal was 10100 fluorescence intensity (a.u.).
